Assay results: article PMC7862700, “An all-to-all approach to the identification of sequence-specific readers for epigenetic DNA modifications on cytosine”

Columns and labels:
Test in all cases: DAPPL (digital affinity profiling via proximity ligation, sequencing); 10 mM Tris-HCl pH 7.5, 50 mM NaCl, 1 mM DTT, 4% glycerol, room temperature, 30 min; GST-TFs on glutathione beads, 16-mer random dsDNA library, 0.1% formaldehyde crosslink after washing; high values mean tight binding
FLI1 = target: T1, FLI1 (Homo sapiens, UniProt Q01543 1-452); conditions: protein: recombinant; tags: N-terminal GST; dsDNA, one strand shown
T1 sequence: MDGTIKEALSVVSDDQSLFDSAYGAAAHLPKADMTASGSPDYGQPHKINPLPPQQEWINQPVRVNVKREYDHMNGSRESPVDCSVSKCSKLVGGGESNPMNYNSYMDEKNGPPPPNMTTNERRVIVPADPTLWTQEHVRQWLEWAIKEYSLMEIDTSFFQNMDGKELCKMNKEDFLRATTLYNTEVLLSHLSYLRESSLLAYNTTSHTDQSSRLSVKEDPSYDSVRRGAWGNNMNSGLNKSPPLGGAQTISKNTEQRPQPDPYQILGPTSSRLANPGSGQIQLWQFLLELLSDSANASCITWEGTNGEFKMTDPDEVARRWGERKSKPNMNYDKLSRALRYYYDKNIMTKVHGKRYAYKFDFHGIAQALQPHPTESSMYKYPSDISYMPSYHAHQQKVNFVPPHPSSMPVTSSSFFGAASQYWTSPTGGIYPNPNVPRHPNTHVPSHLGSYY
Procedure, shortened: (§1)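 Yeast served to express human transcription factors as GST fusions, which were then captured on glutathione beads and labelled with DNA barcodes. Pooled with a tag-only sample, they were incubated with 200 nmole of a 16-mer random double-stranded DNA library for 30 min at room temperature in Tris/NaCl/DTT/glycerol buffer, washed, crosslinked with 0.1% formaldehyde, ligated by proximity, amplified by PCR and sequenced. Dividing each hexamer's read frequency for a factor by its frequency for the tag-only sample gives the binding signal.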

ELK1 = target: T2, ELK1 (Homo sapiens, UniProt P19419 1-428); conditions: protein: recombinant; tags: N-terminal GST; dsDNA, one strand shown
T2 sequence: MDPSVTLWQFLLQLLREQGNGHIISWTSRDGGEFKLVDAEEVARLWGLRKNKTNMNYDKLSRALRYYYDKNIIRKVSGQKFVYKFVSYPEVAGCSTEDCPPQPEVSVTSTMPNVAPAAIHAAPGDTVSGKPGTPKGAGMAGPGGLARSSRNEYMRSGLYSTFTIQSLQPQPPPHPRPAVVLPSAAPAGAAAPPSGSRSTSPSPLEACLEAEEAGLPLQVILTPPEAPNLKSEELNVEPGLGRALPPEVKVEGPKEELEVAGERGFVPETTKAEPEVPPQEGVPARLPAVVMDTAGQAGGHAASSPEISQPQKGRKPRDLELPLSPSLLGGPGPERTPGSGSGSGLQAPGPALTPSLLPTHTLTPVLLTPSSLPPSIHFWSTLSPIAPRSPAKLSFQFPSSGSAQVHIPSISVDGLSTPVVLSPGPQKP
Procedure, shortened: as §1

GABPA = target: T3, GABPA (Homo sapiens, UniProt Q06546 1-454); conditions: protein: recombinant; tags: N-terminal GST; dsDNA, one strand shown
T3 sequence: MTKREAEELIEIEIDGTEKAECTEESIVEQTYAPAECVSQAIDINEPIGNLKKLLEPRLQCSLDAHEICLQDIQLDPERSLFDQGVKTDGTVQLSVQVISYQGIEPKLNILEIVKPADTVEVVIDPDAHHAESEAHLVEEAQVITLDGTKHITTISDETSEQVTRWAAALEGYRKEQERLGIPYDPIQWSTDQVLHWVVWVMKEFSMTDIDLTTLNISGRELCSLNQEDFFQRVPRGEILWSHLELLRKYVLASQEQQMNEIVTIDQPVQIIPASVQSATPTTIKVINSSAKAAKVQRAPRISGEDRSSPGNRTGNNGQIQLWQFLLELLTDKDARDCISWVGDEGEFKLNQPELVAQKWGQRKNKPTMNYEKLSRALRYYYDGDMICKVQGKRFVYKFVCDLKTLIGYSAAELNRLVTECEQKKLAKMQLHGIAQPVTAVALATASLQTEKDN
Procedure, shortened: as §1

ERG = target: T4, ERG (Homo sapiens, UniProt P11308 1-479); conditions: protein: recombinant; tags: N-terminal GST; dsDNA, one strand shown
T4 sequence: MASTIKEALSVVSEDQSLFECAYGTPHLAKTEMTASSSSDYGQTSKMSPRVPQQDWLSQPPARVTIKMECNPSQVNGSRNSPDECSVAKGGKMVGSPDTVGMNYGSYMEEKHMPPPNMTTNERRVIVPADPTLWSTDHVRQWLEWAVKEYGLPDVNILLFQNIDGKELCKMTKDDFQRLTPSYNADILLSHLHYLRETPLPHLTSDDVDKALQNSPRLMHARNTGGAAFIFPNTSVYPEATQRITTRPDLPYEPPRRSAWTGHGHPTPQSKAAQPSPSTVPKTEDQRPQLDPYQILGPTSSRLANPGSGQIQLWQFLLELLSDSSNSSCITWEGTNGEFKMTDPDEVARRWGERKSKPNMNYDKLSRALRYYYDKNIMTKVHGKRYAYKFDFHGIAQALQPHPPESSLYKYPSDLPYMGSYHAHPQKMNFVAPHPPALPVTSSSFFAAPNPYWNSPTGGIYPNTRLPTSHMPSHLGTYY
Procedure, shortened: as §1

ELF1 = ELF1 (Homo sapiens, UniProt P32519 1-619); conditions: protein: recombinant; tags: N-terminal GST; dsDNA, one strand shown
Procedure, shortened: as §1

EHF = target: T5, EHF (Homo sapiens, UniProt Q9NZC4 1-300); conditions: protein: recombinant; tags: N-terminal GST; dsDNA, one strand shown
T5 sequence: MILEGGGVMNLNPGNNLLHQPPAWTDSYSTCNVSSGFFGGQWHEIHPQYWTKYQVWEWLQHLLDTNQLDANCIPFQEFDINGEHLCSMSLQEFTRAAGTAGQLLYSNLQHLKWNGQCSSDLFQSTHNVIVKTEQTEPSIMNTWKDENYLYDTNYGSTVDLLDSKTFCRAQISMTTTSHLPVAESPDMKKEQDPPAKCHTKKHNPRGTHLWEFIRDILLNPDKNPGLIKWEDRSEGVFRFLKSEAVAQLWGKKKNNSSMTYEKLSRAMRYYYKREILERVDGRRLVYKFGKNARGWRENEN
Procedure, shortened: as §1

SPI1 = SPI1 (Homo sapiens, UniProt P17947 1-270); conditions: protein: recombinant; tags: N-terminal GST; dsDNA, one strand shown
Procedure, shortened: as §1

SPIB = SPIB (Homo sapiens, UniProt Q01892 1-262); conditions: protein: recombinant; tags: N-terminal GST; dsDNA, one strand shown
Procedure, shortened: as §1

ELK3 = target: T6, ELK3 (Homo sapiens, UniProt P41970 1-407); conditions: protein: recombinant; tags: N-terminal GST; dsDNA, one strand shown
T6 sequence: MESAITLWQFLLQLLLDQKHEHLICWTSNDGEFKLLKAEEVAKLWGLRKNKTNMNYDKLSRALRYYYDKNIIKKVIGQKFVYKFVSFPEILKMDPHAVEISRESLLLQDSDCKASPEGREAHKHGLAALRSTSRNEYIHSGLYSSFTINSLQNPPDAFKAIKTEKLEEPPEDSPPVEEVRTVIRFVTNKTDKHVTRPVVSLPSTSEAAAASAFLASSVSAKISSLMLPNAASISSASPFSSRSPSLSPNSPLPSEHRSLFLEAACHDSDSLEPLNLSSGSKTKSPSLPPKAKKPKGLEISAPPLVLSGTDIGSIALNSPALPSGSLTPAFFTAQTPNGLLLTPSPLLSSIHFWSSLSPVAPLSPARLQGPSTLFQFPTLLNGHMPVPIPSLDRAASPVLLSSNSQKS
Procedure, shortened: as §1

FEV = target: T7, FEV (Homo sapiens, UniProt Q99581 1-238); conditions: protein: recombinant; tags: N-terminal GST; dsDNA, one strand shown
T7 sequence: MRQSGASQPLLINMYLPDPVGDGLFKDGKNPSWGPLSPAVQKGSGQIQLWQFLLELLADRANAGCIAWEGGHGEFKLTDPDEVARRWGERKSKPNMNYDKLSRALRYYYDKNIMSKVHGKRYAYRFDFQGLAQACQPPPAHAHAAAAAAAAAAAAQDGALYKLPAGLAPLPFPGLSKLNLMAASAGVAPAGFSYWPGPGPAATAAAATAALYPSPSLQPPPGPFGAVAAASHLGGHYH
Procedure, shortened: as §1

ETV5 = ETV5 (Homo sapiens, UniProt P41161 1-510); conditions: protein: recombinant; tags: N-terminal GST; dsDNA, one strand shown
Procedure, shortened: as §1

HSF1 = HSF1 (Homo sapiens, UniProt Q00613 1-529); conditions: protein: recombinant; tags: N-terminal GST; chain copies: 3; dsDNA, one strand shown
Procedure, shortened: as §1

SPIC = target: T8, SPIC (Homo sapiens, UniProt Q8N5J4 1-248); conditions: protein: recombinant; tags: N-terminal GST; dsDNA, one strand shown
T8 sequence: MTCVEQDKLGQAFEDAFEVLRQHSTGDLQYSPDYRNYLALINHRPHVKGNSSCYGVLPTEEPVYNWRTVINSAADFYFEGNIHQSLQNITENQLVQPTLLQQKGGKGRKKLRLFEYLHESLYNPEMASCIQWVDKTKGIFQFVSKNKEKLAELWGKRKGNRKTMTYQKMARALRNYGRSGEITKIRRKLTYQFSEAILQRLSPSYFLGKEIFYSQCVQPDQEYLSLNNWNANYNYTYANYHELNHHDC
Procedure, shortened: as §1

ELF4 = ELF4 (Homo sapiens, UniProt Q99607 1-663); conditions: protein: recombinant; tags: N-terminal GST; dsDNA, one strand shown
Procedure, shortened: as §1

ELK4 = target: T9, ELK4 (Homo sapiens, UniProt P28324-2 1-405); conditions: protein: recombinant; tags: N-terminal GST; dsDNA, one strand shown
T9 sequence: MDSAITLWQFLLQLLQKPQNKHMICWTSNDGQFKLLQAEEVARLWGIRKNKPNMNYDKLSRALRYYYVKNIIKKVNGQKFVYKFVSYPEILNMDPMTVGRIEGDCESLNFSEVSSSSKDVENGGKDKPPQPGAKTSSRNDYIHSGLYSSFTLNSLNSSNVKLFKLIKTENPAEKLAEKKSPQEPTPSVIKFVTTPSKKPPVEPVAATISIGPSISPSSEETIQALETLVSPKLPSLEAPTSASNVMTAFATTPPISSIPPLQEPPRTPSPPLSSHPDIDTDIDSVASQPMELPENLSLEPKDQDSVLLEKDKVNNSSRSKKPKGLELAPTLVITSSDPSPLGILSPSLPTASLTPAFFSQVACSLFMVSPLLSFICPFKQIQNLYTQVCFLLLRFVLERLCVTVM
Procedure, shortened: as §1

ETV2 = target: T10, ETV2 (Homo sapiens, UniProt O00321 1-342); conditions: protein: recombinant; tags: N-terminal GST; dsDNA, one strand shown
T10 sequence: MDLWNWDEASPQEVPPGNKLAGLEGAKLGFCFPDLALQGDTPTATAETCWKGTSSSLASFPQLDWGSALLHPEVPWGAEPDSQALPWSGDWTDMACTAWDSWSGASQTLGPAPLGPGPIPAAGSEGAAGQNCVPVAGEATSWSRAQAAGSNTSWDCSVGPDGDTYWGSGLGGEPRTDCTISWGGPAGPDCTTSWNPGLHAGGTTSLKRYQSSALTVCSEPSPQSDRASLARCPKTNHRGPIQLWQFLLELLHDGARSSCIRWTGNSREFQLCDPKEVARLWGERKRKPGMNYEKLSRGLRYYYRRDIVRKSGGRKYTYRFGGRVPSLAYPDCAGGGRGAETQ
Procedure, shortened: as §1

ELF3 = target: T11, ELF3 (Homo sapiens, UniProt P78545 1-371); conditions: protein: recombinant; tags: N-terminal GST; dsDNA, one strand shown
T11 sequence: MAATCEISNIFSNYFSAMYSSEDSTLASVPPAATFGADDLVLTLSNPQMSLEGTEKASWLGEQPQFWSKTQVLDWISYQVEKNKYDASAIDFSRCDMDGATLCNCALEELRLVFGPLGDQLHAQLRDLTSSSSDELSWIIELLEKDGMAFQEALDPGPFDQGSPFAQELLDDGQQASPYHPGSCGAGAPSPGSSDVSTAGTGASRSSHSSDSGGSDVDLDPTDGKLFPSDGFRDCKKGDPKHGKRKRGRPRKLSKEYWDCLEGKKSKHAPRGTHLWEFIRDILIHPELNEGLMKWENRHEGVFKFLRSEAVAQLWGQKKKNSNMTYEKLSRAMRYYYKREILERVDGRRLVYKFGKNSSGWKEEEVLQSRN
Procedure, shortened: as §1

CRX = CRX (Homo sapiens, UniProt O43186 1-299); conditions: protein: recombinant; tags: N-terminal GST; dsDNA, one strand shown
Procedure, shortened: as §1

ETV1 = ETV1 (Homo sapiens, UniProt P50549 1-477); conditions: protein: recombinant; tags: N-terminal GST; dsDNA, one strand shown
Procedure, shortened: as §1

Chain of CRX (O43186 whole entry): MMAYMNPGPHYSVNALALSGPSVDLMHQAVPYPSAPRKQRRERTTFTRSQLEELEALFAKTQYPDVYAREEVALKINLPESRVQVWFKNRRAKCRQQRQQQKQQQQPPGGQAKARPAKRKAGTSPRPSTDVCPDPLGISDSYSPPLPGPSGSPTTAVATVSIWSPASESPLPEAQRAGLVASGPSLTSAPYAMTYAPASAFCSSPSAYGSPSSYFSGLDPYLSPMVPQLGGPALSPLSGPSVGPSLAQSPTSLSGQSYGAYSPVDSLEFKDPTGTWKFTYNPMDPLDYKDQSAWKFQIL
Chain of SPIB (Q01892 whole entry): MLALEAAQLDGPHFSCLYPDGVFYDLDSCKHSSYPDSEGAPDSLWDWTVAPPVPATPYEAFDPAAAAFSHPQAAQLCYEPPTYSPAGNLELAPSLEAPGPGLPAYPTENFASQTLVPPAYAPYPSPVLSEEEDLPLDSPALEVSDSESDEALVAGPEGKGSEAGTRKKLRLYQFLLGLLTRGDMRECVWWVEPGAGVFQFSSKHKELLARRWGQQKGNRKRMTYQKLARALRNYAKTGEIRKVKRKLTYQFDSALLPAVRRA
Chain of ELF1 (P32519 whole entry): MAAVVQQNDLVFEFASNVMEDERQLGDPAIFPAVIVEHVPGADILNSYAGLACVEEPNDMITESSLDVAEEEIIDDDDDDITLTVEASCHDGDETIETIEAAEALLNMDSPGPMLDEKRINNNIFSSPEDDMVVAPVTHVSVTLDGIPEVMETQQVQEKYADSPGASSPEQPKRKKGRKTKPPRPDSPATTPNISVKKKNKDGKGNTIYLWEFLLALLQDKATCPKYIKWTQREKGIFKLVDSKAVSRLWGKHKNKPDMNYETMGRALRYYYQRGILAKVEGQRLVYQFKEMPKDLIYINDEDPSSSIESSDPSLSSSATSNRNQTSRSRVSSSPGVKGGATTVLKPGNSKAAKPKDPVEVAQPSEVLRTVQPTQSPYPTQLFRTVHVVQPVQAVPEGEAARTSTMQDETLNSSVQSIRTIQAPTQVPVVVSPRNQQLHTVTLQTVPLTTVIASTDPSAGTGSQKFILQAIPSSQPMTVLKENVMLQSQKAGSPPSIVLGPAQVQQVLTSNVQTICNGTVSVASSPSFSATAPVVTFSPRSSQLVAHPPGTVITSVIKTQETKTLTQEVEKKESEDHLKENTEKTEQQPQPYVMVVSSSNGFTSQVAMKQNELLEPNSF
Chain of ELF4 (Q99607 whole entry): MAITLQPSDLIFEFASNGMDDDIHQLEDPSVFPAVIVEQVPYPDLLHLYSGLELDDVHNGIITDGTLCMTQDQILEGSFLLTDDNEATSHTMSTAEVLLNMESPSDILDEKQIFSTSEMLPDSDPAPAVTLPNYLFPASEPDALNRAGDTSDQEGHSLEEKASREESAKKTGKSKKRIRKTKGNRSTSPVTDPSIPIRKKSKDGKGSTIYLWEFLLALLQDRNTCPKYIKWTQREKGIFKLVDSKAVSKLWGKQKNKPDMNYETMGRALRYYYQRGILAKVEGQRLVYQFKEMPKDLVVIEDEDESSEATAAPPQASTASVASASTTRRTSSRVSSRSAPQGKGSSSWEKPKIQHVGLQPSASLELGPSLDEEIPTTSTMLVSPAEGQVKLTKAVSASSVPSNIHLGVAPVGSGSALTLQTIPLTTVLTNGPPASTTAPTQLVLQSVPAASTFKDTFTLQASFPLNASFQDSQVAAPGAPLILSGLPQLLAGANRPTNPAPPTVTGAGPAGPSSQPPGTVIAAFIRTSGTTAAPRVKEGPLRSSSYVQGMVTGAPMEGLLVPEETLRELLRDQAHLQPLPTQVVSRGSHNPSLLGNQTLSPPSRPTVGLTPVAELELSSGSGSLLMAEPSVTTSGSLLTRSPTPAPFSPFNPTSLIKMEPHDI
Chain of HSF1 (Q00613 whole entry): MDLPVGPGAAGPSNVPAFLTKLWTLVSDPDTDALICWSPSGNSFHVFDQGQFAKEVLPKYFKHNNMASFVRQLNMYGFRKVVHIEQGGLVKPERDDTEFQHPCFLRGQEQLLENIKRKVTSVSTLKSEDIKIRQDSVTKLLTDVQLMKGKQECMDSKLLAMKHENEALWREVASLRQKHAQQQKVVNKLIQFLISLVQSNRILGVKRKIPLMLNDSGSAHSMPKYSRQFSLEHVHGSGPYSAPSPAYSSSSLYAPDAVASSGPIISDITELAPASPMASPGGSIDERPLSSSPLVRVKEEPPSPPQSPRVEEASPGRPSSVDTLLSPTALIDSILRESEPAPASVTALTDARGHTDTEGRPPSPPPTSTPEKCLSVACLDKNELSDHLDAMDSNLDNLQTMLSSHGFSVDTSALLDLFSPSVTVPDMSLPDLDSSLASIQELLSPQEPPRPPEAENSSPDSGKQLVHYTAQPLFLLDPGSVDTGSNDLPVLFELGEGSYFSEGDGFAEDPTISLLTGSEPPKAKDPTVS
Chain of ETV5 (P41161 whole entry): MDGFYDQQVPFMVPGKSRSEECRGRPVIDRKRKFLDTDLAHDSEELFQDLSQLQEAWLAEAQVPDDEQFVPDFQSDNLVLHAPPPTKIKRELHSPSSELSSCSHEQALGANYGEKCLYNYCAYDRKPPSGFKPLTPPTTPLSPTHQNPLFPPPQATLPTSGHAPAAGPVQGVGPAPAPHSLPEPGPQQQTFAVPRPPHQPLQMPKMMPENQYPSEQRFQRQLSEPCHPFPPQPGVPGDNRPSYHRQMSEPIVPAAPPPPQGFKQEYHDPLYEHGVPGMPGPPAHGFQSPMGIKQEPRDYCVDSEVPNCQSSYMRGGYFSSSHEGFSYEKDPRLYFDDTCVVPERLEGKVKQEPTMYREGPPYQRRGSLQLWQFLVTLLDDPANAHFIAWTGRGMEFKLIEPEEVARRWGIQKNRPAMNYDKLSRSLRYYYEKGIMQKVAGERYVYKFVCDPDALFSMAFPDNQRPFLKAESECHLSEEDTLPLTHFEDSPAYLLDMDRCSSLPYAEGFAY
Chain of ETV1 (P50549 whole entry): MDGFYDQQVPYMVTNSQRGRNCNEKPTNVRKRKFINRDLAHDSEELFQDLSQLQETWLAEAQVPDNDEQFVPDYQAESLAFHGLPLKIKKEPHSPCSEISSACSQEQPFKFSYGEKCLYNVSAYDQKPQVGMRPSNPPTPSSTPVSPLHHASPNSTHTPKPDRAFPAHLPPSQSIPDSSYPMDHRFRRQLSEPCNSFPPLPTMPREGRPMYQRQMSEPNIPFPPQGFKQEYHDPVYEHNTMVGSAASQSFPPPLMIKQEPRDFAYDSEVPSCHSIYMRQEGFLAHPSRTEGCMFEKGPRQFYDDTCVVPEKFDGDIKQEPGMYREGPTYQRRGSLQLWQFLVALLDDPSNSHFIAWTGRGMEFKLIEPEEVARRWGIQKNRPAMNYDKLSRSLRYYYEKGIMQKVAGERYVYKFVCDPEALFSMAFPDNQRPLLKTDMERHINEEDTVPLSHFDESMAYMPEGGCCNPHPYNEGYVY

In the case of CCTGTT, the binding signal (FLI1) is reported as 1.79 fold enrichment (6-mer frequency, TF over GST control), the binding signal (ELK1) is reported as 1.63 fold enrichment (6-mer frequency, TF over GST control) and the binding signal (GABPA) is reported as 1.73 fold enrichment (6-mer frequency, TF over GST control). For the same sequence, the binding signal (ERG) was 1.72 fold enrichment (6-mer frequency, TF over GST control), the binding signal (ELF1) was 1.75 fold enrichment (6-mer frequency, TF over GST control) and the binding signal (EHF) was 1.76 fold enrichment (6-mer frequency, TF over GST control). For the same sequence, the binding signal (SPI1) was 2 fold enrichment (6-mer frequency, TF over GST control), the binding signal (SPIB) was 1.75 fold enrichment (6-mer frequency, TF over GST control) and the binding signal (ELK3) was 1.94 fold enrichment (6-mer frequency, TF over GST control). For the same sequence, the binding signal (FEV) was 1.67 fold enrichment (6-mer frequency, TF over GST control), the binding signal (ETV5) was 1.79 fold enrichment (6-mer frequency, TF over GST control) and the binding signal (HSF1) was 1.2 fold enrichment (6-mer frequency, TF over GST control). The binding signal (SPIC) was 1.91 fold enrichment (6-mer frequency, TF over GST control), the binding signal (ELF4) was 1.72 fold enrichment (6-mer frequency, TF over GST control) and the binding signal (ELK4) was 1.55 fold enrichment (6-mer frequency, TF over GST control). The binding signal (ETV2) was 1.62 fold enrichment (6-mer frequency, TF over GST control), the binding signal (ELF3) was 1.62 fold enrichment (6-mer frequency, TF over GST control) and the binding signal (CRX) was 1.21 fold enrichment (6-mer frequency, TF over GST control). The binding signal (ETV1) was 1.69 fold enrichment (6-mer frequency, TF over GST control).
